# A structure can be active in one record and inactive in another. Activity calls are given as the source filed them. The calls were made as follows: active = hit-call score of the fitted dose curve at least 0.9, where 1 is the maximum; inactive = score below 0.9.
# Assays:
# Conditions in all cases: mRNA level, 48 h; actives raise or lower the signal
# [1] = read-out: Lipase C (LIPC), LIPC (gene 3990); assay: LTEA_HepaRG_LIPC: Life Technologies and Expression Analysis (LTEA) Assay for Lipase C (LIPC) using HepaRG (AID 2283514)
# Procedure, shortened: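 In this multiplexed gene-expression screen, human HepaRG cultures received test chemicals for 48 h across eight concentrations with 100 uM highest, in duplicate. Values reflect LIPC mRNA induction or suppression versus DMSO vehicle, from normalized qRT-PCR.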
# [2] = read-out: Lipoprotein lipase (LPL), LPL (gene 4023); assay: LTEA_HepaRG_LPL: Life Technologies and Expression Analysis (LTEA) Assay for Lipoprotein lipase (LPL) using HepaRG (AID 2283515)
# Procedure, shortened: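 Concentration-response testing used half-log steps from 100 uM in 0.5% DMSO on human HepaRG cells, 48 h, duplicate wells. Phenobarbital 1 mM served as induction control; LPL mRNA was normalized to ACTB, GAPDH, POLR2A.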
# [3] = read-out: MicroRNA 122 (MIR122), gene 406906; assay: LTEA_HepaRG_MIR122: Life Technologies and Expression Analysis (LTEA) Assay for MicroRNA 122 (MIR122) using HepaRG (AID 2283516); also: the transcript read is the microRNA miR-122
# Procedure, shortened: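 Expression measured by microfluidic qRT-PCR with three housekeeping genes for normalisation, after 48 h treatment of HepaRG cultures. Eight concentrations (top 100 uM, half-log steps, 0.5% DMSO vehicle) in duplicate; gain or loss fitted relative to vehicle.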
# [4] = read-out: matrix metalloproteinase-10 (MMP10), MMP10 (gene 4319); assay: LTEA_HepaRG_MMP10: Life Technologies and Expression Analysis (LTEA) Assay for matrix metalloproteinase-10 (MMP10) using HepaRG (AID 2283517)
# Procedure, shortened: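 In differentiated HepaRG cultures kept in 0.5% DMSO, test chemicals act for 48 h over an eight-point range with a top dose of 100 uM. Expression is then quantified by TaqMan RT-PCR against ACTB, GAPDH and POLR2A.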
# MYC, MYC (gene 4609) = assay: LTEA_HepaRG_MYC: Life Technologies and Expression Analysis (LTEA) Assay for MYC using HepaRG (AID 2283518)
# Procedure, shortened: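 Expression changes were scored by TaqMan qRT-PCR with ACTB, GAPDH and POLR2A normalization. Cultures in serum-free induction medium received duplicate 8-point concentration series, highest 100 uM, for 48 h; DMSO (0.5%) served as baseline.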
# [5] = read-out: matrix metalloproteinase-3 (MMP3), MMP3 (gene 4314); assay: LTEA_HepaRG_MMP3: Life Technologies and Expression Analysis (LTEA) Assay for matrix metalloproteinase-3 (MMP3) using HepaRG (AID 2283519)
# Procedure, shortened: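 Human liver HepaRG cultures received chemicals (top concentration 100 uM, 0.5% DMSO) for 48 h in duplicate. MMP3 mRNA induction or loss was then assessed via TaqMan qRT-PCR with housekeeping-gene normalisation.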
# [6] = read-out: Paternally Expressed 10 (PEG10), PEG10 (gene 23089); assay: LTEA_HepaRG_PEG10: Life Technologies and Expression Analysis (LTEA) Assay for Paternally Expressed 10 (PEG10) using HepaRG (AID 2283520);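 as to AC50: differentiated HepaRG human liver cells in serum-free induction medium with 0.5% DMSO; PEG10 transcript by qRT-PCR normalised to ACTB GAPDH and POLR2A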
# Procedure, shortened: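 PEG10 transcript measured by Fluidigm qRT-PCR, normalized to three housekeeping genes, in HepaRG cells treated 48 h (highest 100 uM, half-log steps, 0.5% DMSO vehicle). Cells plated 48 h before switching to serum-free induction medium.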
# [7] = read-out: Nuclear factor NF-kappa-B p105 subunit (Homo sapiens) (UniProt P19838); assay: LTEA_HepaRG_NFKB1: Life Technologies and Expression Analysis (LTEA) Assay for Nuclear Factor Kappa B Subunit 1 (NFKB1) using HepaRG (AID 2283521);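 also: differentiated human HepaRG liver cells in serum-free induction medium; TaqMan qRT-PCR transcript normalised to ACTB GAPDH and POLR2A housekeeping genes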
# Procedure, shortened: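 HepaRG, 48 h exposure; 8-pt half-log series from 100 uM in 0.5% DMSO; duplicates. Readout: NFKB1 mRNA by qRT-PCR (Fluidigm arrays), housekeeping-normalized. Gain/loss fit vs DMSO baseline.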
# [8] = read-out: Protein phosphatase 2A (PPP2R4), PTPA (gene 5524); assay: LTEA_HepaRG_PPP2R4: Life Technologies and Expression Analysis (LTEA) Assay for Protein phosphatase 2A (PPP2R4) using HepaRG (AID 2283522)
# Procedure, shortened: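 Expression was quantified by Fluidigm qRT-PCR normalised to three housekeeping genes after 48 h treatment. Human HepaRG cells received an 8-point series from 100 µM downward by half-logs, in duplicate with 0.5% DMSO vehicle and 1 mM phenobarbital as induction control.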
# [9] = read-out: Phosphatase and tensin (PTEN), PTEN (gene 5728); assay: LTEA_HepaRG_PTEN: Life Technologies and Expression Analysis (LTEA) Assay for Phosphatase and tensin (PTEN) using HepaRG (AID 2283523)
# Procedure, shortened: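 Expression of PTEN is quantified in the human liver line HepaRG following two days of dosing (top concentration 100 uM, half-log dilutions, 0.5% DMSO). Values derive from bidirectional curve fitting relative to DMSO controls.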
# [10] = read-out: Pyruvate Dehydrogenase Kinase 4 (PDK4), PDK4 (gene 5166); assay: LTEA_HepaRG_PDK4: Life Technologies and Expression Analysis (LTEA) Assay for Pyruvate Dehydrogenase Kinase 4 (PDK4) using HepaRG (AID 2283525)
# Procedure, shortened: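 Eight-point, half-log concentration series (max 100 uM, 0.5% DMSO) applied to differentiated HepaRG cells for 48 h in duplicate. Endpoint: PDK4 mRNA induction or repression by qRT-PCR against DMSO baseline.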
# [11] = read-out: NAD(P)H dehydrogenase [quinone] 1 (NQO1), NQO1 (gene 1728); assay: LTEA_HepaRG_NQO1: Life Technologies and Expression Analysis (LTEA) Assay for NAD(P)H dehydrogenase [quinone] 1 (NQO1) using HepaRG (AID 2283526)
# Procedure, shortened: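 NQO1 transcript induction or loss measured by TaqMan qRT-PCR, referenced to three housekeeping genes and fitted bidirectionally against 0.5% DMSO. HepaRG cultures exposed 48 h, duplicate, eight-point half-log series, top 100 uM.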
# [12] = read-out: Nuclear factor erythroid 2-related factor 2 (Homo sapiens) (UniProt Q16236); assay: LTEA_HepaRG_NFE2L2: Life Technologies and Expression Analysis (LTEA) Assay for Nuclear factor erythroid 2-related factor 2 (NFE2L2) Transcription Factor using HepaRG (AID 2283527);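 as to outcome: TaqMan qRT-PCR transcript level normalised to ACTB GAPDH and POLR2A housekeeping genes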
# Procedure, shortened: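 Human liver HepaRG line treated in duplicate for 48 h with an eight-point series topping at 100 uM. Gene expression of NFE2L2 by qRT-PCR, bidirectionally fitted against the vehicle control.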
# [13] = read-out: succinate dehydrogenase complex iron sulfur subunit B (SDHB), SDHB (gene 6390); assay: LTEA_HepaRG_SDHB: Life Technologies and Expression Analysis (LTEA) Assay for succinate dehydrogenase complex iron sulfur subunit B (SDHB) using HepaRG (AID 2283528)
# Procedure, shortened: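 Readout is SDHB transcript level by qRT-PCR, normalised to three housekeeping genes and fitted bidirectionally against 0.5% DMSO vehicle. Human HepaRG cells were treated for 48 h at up to 100 uM.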
# [14] = read-out: Signal transducer and activator of transcription 3 (Homo sapiens) (UniProt P40763); assay: LTEA_HepaRG_STAT3: Life Technologies and Expression Analysis (LTEA) Assay for Signal transducer and activator of transcription (STAT3) using HepaRG (AID 2283529)
# Procedure, shortened: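 In this transcriptional endpoint, HepaRG cultures receive test chemicals at up to 100 uM for 48 h, tested in duplicate. STAT3 mRNA is normalized to ACTB, GAPDH and POLR2A.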
# [15] = read-out: solute carrier (SLCO1B1), SLCO1B1 (gene 10599); assay: LTEA_HepaRG_SLCO1B1: Life Technologies and Expression Analysis (LTEA) Assay for solute carrier (SLCO1B1) using HepaRG (AID 2283530)
# Procedure, shortened: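 Human HepaRG cultures treated for 48 h with an eight-concentration half-log series topping at 100 uM; SLCO1B1 measured by qRT-PCR and fitted bidirectionally relative to DMSO.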
# [16] = read-out: sulfotransferase 2A1 (SULT2A1), SULT2A1 (gene 6822); assay: LTEA_HepaRG_SULT2A1: Life Technologies and Expression Analysis (LTEA) Assay for sulfotransferase 2A1 (SULT2A1) using HepaRG (AID 2283531)
# Procedure, shortened: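 Gene-expression endpoint in a human liver cell line: SULT2A1 mRNA change after 48 h chemical treatment, curves fitted in both directions relative to 0.5% DMSO vehicle. Concentrations spanned eight half-log steps from 100 uM.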
# [17] = read-out: Transforming Growth Factor (TGFB1), TGFB1 (gene 7040); assay: LTEA_HepaRG_TGFB1: Life Technologies and Expression Analysis (LTEA) Assay for Transforming Growth Factor (TGFB1) Transporter using HepaRG (AID 2283533)
# Procedure, shortened: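 Eight-point concentration-response (max 100 uM, half-log) in HepaRG under serum-free induction conditions, 48 h. TGFB1 mRNA by qRT-PCR, housekeeping-normalized.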
# [18] = read-out: solute carrier (SLC22A1), SLC22A1 (gene 6580); assay: LTEA_HepaRG_SLC22A1: Life Technologies and Expression Analysis (LTEA) Assay for solute carrier (SLC22A1) using HepaRG (AID 2283524);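 as to AC50: differentiated human HepaRG liver cells in serum-free induction medium; TaqMan qRT-PCR normalized to ACTB GAPDH and POLR2A housekeeping genes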
# Procedure, shortened: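 Transcript induction or suppression of SLC22A1 in human HepaRG cultures is scored after 48 h chemical treatment, with DMSO (0.5%) as baseline for bidirectional fitting. Concentrations span eight half-log points topping at 100 uM.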
# [19] = read-out: Transforming Growth Factor (TGFA), TGFA (gene 7039); assay: LTEA_HepaRG_TGFA: Life Technologies and Expression Analysis (LTEA) Assay for Transforming Growth Factor (TGFA) using HepaRG (AID 2283532)
# Procedure, shortened: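 Gene expression of TGFA was quantified by qRT-PCR after human HepaRG cells were treated for 48 h with test chemicals (eight concentrations, highest 100 uM, 0.5% DMSO). Activity in either direction was fitted relative to DMSO.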
# Sequence of Signal transducer and activator of transcription 3 (Homo sapiens) (P40763 whole entry, looked up): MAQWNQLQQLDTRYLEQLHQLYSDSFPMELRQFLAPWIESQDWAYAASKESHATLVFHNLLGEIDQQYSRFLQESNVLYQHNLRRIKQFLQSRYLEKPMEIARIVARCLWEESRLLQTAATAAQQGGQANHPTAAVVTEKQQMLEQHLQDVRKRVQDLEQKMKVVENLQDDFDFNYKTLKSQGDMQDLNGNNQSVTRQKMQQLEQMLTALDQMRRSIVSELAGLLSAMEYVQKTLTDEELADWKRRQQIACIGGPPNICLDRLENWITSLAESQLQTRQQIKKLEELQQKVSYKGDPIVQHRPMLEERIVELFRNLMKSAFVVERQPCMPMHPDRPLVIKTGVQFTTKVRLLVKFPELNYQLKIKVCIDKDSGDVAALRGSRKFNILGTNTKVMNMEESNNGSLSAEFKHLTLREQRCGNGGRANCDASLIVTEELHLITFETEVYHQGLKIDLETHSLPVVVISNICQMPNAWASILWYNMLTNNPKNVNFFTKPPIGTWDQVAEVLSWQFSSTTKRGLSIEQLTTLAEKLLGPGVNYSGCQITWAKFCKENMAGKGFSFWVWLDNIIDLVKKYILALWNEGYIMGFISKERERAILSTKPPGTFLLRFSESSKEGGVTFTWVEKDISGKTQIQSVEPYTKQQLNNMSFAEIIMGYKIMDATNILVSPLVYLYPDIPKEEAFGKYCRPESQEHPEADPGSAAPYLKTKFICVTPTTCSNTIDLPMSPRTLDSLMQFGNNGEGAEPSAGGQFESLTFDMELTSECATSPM
# Sequence of Nuclear factor erythroid 2-related factor 2 (Homo sapiens) (Q16236 whole entry, looked up): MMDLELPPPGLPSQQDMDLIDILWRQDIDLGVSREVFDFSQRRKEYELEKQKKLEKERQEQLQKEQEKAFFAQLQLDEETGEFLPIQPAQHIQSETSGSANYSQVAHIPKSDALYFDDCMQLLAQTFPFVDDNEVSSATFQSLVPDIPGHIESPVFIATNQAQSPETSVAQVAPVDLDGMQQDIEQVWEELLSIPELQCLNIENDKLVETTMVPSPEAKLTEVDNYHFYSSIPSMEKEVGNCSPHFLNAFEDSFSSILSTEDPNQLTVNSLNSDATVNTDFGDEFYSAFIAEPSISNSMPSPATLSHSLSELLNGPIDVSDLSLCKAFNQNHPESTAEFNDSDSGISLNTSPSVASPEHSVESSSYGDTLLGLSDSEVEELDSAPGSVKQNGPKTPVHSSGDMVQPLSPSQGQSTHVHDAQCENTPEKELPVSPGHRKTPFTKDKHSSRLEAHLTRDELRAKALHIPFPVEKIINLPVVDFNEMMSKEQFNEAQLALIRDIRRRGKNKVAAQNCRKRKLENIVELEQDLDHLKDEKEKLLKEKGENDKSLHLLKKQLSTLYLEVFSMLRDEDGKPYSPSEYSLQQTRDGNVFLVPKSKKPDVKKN
# Sequence of Nuclear factor NF-kappa-B p105 subunit (Homo sapiens) (P19838 whole entry, looked up): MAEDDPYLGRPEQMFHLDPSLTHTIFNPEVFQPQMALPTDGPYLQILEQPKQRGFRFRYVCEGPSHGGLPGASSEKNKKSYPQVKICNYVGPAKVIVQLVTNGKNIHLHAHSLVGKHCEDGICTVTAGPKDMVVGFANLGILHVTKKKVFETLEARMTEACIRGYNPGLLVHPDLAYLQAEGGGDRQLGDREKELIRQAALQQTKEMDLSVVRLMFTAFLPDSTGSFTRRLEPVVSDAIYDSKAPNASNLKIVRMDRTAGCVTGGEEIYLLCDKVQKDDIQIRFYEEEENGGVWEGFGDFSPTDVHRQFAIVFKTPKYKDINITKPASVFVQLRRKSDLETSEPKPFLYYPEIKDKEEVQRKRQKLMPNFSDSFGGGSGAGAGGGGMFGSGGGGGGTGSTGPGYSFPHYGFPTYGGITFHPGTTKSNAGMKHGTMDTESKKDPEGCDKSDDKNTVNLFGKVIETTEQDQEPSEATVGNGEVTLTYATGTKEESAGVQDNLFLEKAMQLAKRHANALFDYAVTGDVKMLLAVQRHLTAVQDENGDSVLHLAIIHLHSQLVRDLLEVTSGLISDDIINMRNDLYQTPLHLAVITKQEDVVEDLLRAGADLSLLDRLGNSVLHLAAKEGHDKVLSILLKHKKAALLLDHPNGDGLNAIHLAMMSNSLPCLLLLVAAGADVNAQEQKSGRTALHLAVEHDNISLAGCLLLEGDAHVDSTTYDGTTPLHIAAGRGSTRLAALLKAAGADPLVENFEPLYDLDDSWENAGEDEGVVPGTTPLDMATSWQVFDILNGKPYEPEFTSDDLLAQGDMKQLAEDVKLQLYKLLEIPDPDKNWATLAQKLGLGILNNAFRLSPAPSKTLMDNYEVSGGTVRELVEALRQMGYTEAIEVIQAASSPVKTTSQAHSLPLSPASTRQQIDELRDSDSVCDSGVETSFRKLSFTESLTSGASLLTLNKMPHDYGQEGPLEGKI
structure (smiles),measurement,setting,value
COc1cccc(C(=O)NN(C(=O)c2cc(C)cc(C)c2)C(C)(C)C)c1C,outcome,[1],inactive
same,outcome,[2],inactive
same,outcome,[3],inactive
same,outcome,[4],inactive
same,outcome,"MYC, MYC (gene 4609)",inactive
same,outcome,[5],inactive
same,outcome,[6],inactive
same,outcome,[7],inactive
same,outcome,[8],inactive
same,outcome,[9],inactive
same,AC50,[10],69.7 µM (active)
same,outcome,[11],inactive
same,outcome,[12],inactive
same,outcome,[13],inactive
same,AC50,[14],5.4 µM (active)
same,outcome,[15],inactive
same,AC50,[16],32.5 µM (active)
same,outcome,[17],inactive
COP(=O)(OC)OC(Br)C(Cl)(Cl)Br (stereo not given),outcome,[1],inactive
same,outcome,[2],inactive
same,outcome,[4],inactive
same,outcome,"MYC, MYC (gene 4609)",inactive
same,outcome,[5],inactive
same,outcome,[6],inactive
same,outcome,[8],inactive
same,outcome,[9],inactive
same,outcome,[18],inactive
same,AC50,[11],21.1 µM (active)
same,outcome,[12],inactive
same,outcome,[13],inactive
same,outcome,[14],inactive
same,outcome,[15],inactive
same,AC50,[16],50 µM (active)
same,outcome,[19],inactive
same,outcome,[17],inactive
CCOP(=S)(OCC)Oc1ccc2c(C)c(Cl)c(=O)oc2c1,AC50,[1],74.7 µM (active)
same,outcome,[2],inactive
same,AC50,[3],50 µM (active)
same,outcome,[4],inactive
same,AC50,"MYC, MYC (gene 4609)",50 µM (active)
same,outcome,[5],inactive
same,AC50,[6],13.2 µM (active)
same,outcome,[8],inactive
same,outcome,[9],inactive
same,AC50,[18],70 µM (active)
same,outcome,[11],inactive
same,AC50,[12],22.2 µM (active)
same,outcome,[13],inactive
same,outcome,[14],inactive
same,outcome,[15],inactive
same,outcome,[16],inactive
same,outcome,[17],inactive
CN1COCN(Cc2cnc(Cl)s2)C1=N[N+](=O)[O-],outcome,[2],inactive
same,outcome,[3],inactive
same,outcome,[4],inactive
same,outcome,"MYC, MYC (gene 4609)",inactive
same,outcome,[5],inactive
same,outcome,[6],inactive
same,outcome,[7],inactive
same,outcome,[8],inactive
same,outcome,[9],inactive
same,outcome,[18],inactive
same,outcome,[10],inactive
same,outcome,[11],inactive
same,outcome,[12],inactive
same,outcome,[13],inactive
same,outcome,[14],inactive
same,outcome,[15],inactive
same,outcome,[16],inactive
same,outcome,[19],inactive
same,outcome,[17],inactive
CN(C)[C@@H]1C(=O)C(C(N)=O)=C(O)[C@@]2(O)C(=O)C3=C(O)c4c(O)cccc4[C@@](C)(O)[C@H]3[C@H](O)[C@@H]12,outcome,[1],inactive
same,outcome,[2],inactive
same,outcome,[3],inactive
same,outcome,[4],inactive
same,outcome,"MYC, MYC (gene 4609)",inactive
same,AC50,[5],5.76 µM (active)
same,outcome,[5],inactive
same,outcome,[6],inactive
same,outcome,[8],inactive
same,outcome,[9],inactive
same,outcome,[18],inactive
same,outcome,[10],inactive
same,outcome,[11],inactive
same,outcome,[12],inactive
same,outcome,[13],inactive
same,outcome,[14],inactive
same,outcome,[15],inactive
same,outcome,[16],inactive
same,outcome,[17],inactive
Cc1cc(C2CC2)nc(Nc2ccccc2)n1,outcome,[1],inactive
same,outcome,[2],inactive
same,outcome,[3],inactive
same,outcome,[4],inactive
same,outcome,"MYC, MYC (gene 4609)",inactive
same,outcome,[5],inactive
same,outcome,[6],inactive
same,outcome,[8],inactive
same,outcome,[9],inactive
same,AC50,[18],67.7 µM (active)
same,outcome,[11],inactive
same,outcome,[12],inactive
same,outcome,[13],inactive
same,outcome,[14],inactive
same,outcome,[15],inactive
same,outcome,[16],inactive
same,outcome,[17],inactive
CC(C1CC1)C(O)(Cn1cncn1)c1ccc(Cl)cc1 (stereo not given),outcome,[1],inactive
same,outcome,[2],inactive
same,outcome,[3],inactive
same,outcome,[4],inactive
same,outcome,"MYC, MYC (gene 4609)",inactive
same,outcome,[6],inactive
same,outcome,[7],inactive
same,outcome,[8],inactive
same,outcome,[9],inactive
same,AC50,[18],66.9 µM (active)
same,outcome,[11],inactive
same,outcome,[12],inactive
same,outcome,[13],inactive
same,AC50,[14],0.389 µM (active)
same,outcome,[15],inactive
same,outcome,[16],inactive
same,outcome,[19],inactive
same,outcome,[17],inactive

# — PubChem BioAssay (EPA / NIEHS)
